{"source": "PubChem BioAssay AID1476", "about": "(National Center for Advancing Translational Sciences (NCATS), 2009)", "note": "Screen size: about 200,000 compounds; about 4,500 (2.2%) were called active. Roughly 12% stayed inconclusive and do not appear here. The entries come from a sample that favours actives as a whole. Values without a mark were called inactive. The call rests on the fitted dose curve; in most records, active means well fitted inhibition curve with a large enough effect; inconclusive means small, poorly fitted or top-dose-only effect, or effect the other way; inactive means flat fitted curve, though single readings scatter. Potency means the concentration at half of the fitted maximal effect."}
{"target": "Cruzipain (Trypanosoma cruzi) (UniProt P25779)", "sequence (P25779 123-467 limits assumed)": "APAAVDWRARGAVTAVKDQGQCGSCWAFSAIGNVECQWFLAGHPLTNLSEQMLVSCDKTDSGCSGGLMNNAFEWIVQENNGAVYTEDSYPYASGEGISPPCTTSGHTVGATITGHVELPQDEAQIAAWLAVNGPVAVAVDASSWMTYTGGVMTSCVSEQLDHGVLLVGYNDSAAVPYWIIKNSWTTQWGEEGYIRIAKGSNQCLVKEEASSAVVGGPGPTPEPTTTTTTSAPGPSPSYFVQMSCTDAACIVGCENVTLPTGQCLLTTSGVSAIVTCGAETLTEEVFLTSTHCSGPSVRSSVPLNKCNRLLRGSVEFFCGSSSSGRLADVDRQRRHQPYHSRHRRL", "experiment": "qHTS Assay for Promiscuous and Specific Inhibitors of Cruzain (without detergent); further: nearly all actives have a fitted effect of over 40% in size;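 on max response, negative = inhibition: plate controls were enzyme without inhibitor for no effect and buffer without enzyme for full effect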", "conditions": "purified cruzain, Z-FR-AMC fluorescence, no detergent", "summary_of_the_method": "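Purified cruzain at 1.5 nM, pre-incubated 15 min with compound at room temperature in 100 mM sodium acetate pH 5.5, 5 mM DTT, 0.00005% Triton X-100. Reaction started with 2 uM Z-FR-AMC; AMC fluorescence increase over 60 s gives rate.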", "units": {"max response, negative = inhibition": "%"}}
{"smiles": "OC(COc1ccc2c(c1)CCC2)CN1CCN(c2cccc(Cl)c2)CC1", "note": "(stereo unspecified)", "max response, negative = inhibition": 1.52}
{"smiles": "O=C(Cc1c[nH]c2ccccc12)OCCOC(=O)Cc1c[nH]c2ccccc12", "max response, negative = inhibition": 1.16}
{"smiles": "CC(C)Nc1nnc(SCC(=O)c2c[nH]c3ccccc23)s1", "max response, negative = inhibition": -13.7}
{"smiles": "CCCNC(=O)CCC(=O)N1Cc2ccccc2Oc2ncccc21", "max response, negative = inhibition": -4.94}
{"smiles": "CCOC(=O)N1CCN(C(=O)c2cc3c(ccc4ccccc43)oc2=O)CC1", "max response, negative = inhibition": -18.3}
{"smiles": "COc1ccccc1Nc1c2c(nc3ccc(NC(=O)/C=C/c4cc(OC)c(OC)c(OC)c4)cc13)CCCC2", "max response, negative = inhibition": -4.58}
{"smiles": "COc1cccc(NC(=O)Cn2c(=O)cc(C)c3c(C)nn(-c4cccc(F)c4)c32)c1", "max response, negative = inhibition": -8.29}
{"smiles": "C=CCN1C(=O)C(O)(CC(=O)c2ccc(Cl)cc2)c2ccccc21", "note": "(stereo unspecified)", "Potency": "12.6 µM (active)"}
{"smiles": "COc1cccc(NC(=O)c2ccc(Cn3cc([N+](=O)[O-])cn3)o2)c1", "max response, negative = inhibition": 3.2}
{"smiles": "COc1ccccc1C1=Nc2cccc3cccc(c23)N1", "Potency": "12.6 µM (active)"}
{"smiles": "Cc1cccc(C(=O)N2CCc3cc(CNC(=O)Cc4ccc(F)cc4)ccc32)c1", "max response, negative = inhibition": -5.89}
{"smiles": "Cc1occc1C(=O)Nc1nnc(-c2ccncc2)s1", "max response, negative = inhibition": -3.11}
{"smiles": "CCOc1ccc(NC(=O)c2c(NC(=O)Cc3ccccc3)sc3c2CCC(C)C3)cc1", "note": "(stereo unspecified)", "max response, negative = inhibition": 1.97}
{"smiles": "COc1cc2c(cc1OC)C(C(C)C)=NC(C)(C)C2", "Potency": "20 µM (active)"}
{"smiles": "CC1=C(C(=O)OCc2ccc(C)cc2)C(c2ccccc2Cl)CC(=O)N1", "note": "(stereo unspecified)", "max response, negative = inhibition": 4.48}
{"smiles": "O=C(Cc1ccc(Cl)cc1)NCC(c1cccs1)S(=O)(=O)c1ccc(Cl)cc1", "note": "(stereo unspecified)", "max response, negative = inhibition": 1.56}
{"smiles": "CCc1ccccc1NC(=O)c1ccc2nc(CCc3ccccc3)oc2c1", "max response, negative = inhibition": 1.42}
{"smiles": "COc1ccc(C(=O)Nc2cc(C)ccc2NC(=O)COc2ccccc2)cc1", "max response, negative = inhibition": 2.68}
{"smiles": "CN(Cc1ccccc1)c1ccc(-c2nc(-c3ccccc3)no2)cc1[N+](=O)[O-]", "max response, negative = inhibition": -0.924}
{"smiles": "O=S(=O)(Nc1ccc2nc(-c3cccc(Cl)c3)oc2c1)c1ccccc1", "max response, negative = inhibition": 5.84}
{"smiles": "CC1(c2cccc([N+](=O)[O-])c2)CC(C)(C)N(C(=O)c2ccccc2)c2ccccc21", "note": "(stereo unspecified)", "max response, negative = inhibition": -29.1}
{"smiles": "O=C(CSc1nccn1C1CCCC1)Nc1cc(C(F)(F)F)ccc1Cl", "max response, negative = inhibition": 9.92}
{"smiles": "Cc1ccc(-n2nc(C)c(C(=O)O)c2-n2cccc2)cc1", "max response, negative = inhibition": 1.25}
{"smiles": "O=C(CC(NCc1cccnc1)C(=O)O)Nc1ccc(O)cc1", "note": "(stereo unspecified)", "max response, negative = inhibition": 7.85}
{"smiles": "CC(NC(=S)Nc1ccc(S(N)(=O)=O)cc1)c1ccc2c(c1)OCO2", "note": "(stereo unspecified)", "max response, negative = inhibition": -22.3}
{"smiles": "COc1ccc(NC(=O)CSc2nc3ncccc3[nH]2)c(OC)c1", "max response, negative = inhibition": -7.09}
{"smiles": "COc1ccc(CNC(=O)c2cc3c(=O)[nH]c4ccccc4c3s2)cc1", "max response, negative = inhibition": -0.0351}
{"smiles": "Cc1ccc(-c2c3c(=O)n(C)c(=O)n(C)c3cn2-n2cnnc2)cc1", "Potency": "12.6 µM (active)"}
{"smiles": "Cc1cccc(C(=O)NCCc2nc3ccccc3n2Cc2ccccc2Cl)c1", "max response, negative = inhibition": 15.2}
{"smiles": "CO/N=C(/CS(=O)(=O)c1ccc(Br)cc1)c1ccc(OC)cc1", "max response, negative = inhibition": 0.45}
{"smiles": "Cc1cc(C(=O)Nc2ccccc2N2CCOCC2)c2ccccc2n1", "max response, negative = inhibition": 4.56}
{"smiles": "CS(=O)(=O)c1ccc2nc(NC(=O)C3CCCCC3)sc2c1", "max response, negative = inhibition": 6.38}
{"smiles": "COC(=O)COc1ccc2oc(=O)cc(C)c2c1", "max response, negative = inhibition": -6.25}
{"smiles": "CCOC(=O)c1oc2ccc(S(=O)(=O)n3nc(-c4ccccc4OC)cc3N)cc2c1C", "max response, negative = inhibition": -16.2}
{"smiles": "CCOC(=O)c1cccc(NS(=O)(=O)c2cc(-c3cnc(C)o3)ccc2OC)c1", "max response, negative = inhibition": 1.23}
{"smiles": "COc1ccc(CN2CCn3ncc(C(=O)Nc4ccc(Cl)cc4Cl)c3C2=O)cc1", "Potency": "5.01 µM (active)"}
{"smiles": "Cc1ccccc1CN1CCC(CNC(=O)c2cc3ccc4cccnc4c3[nH]2)CC1", "max response, negative = inhibition": -9.74}
{"smiles": "O=C(COc1ccc([N+](=O)[O-])cc1)Nc1ccc(N2CCCC2)cc1", "Potency": "7.94 µM (active)"}
{"smiles": "CCc1ccc(NC(=O)CCCc2nnc3n(CCCOC)c(=O)c4sccc4n23)cc1", "max response, negative = inhibition": 1.39}
{"smiles": "COc1ccc(-c2nnc(SC(C)C#N)o2)cc1", "note": "(stereo unspecified)", "max response, negative = inhibition": 2.59}
{"smiles": "Cc1nnc(NCc2ccccc2)c2c1nnn2Cc1ccc(F)cc1", "max response, negative = inhibition": 10.1}
{"smiles": "CCc1nnc(NC(=O)CSc2nnc(Cc3ccccc3)n2-c2ccc(OC)cc2)s1", "max response, negative = inhibition": -3.04}
{"smiles": "Cc1c(C)n(Cc2ccc(Cl)cc2)c2ccc(C(=O)N3CCN(c4ccccc4F)CC3)cc12", "Potency": "12.6 µM (active)"}
{"smiles": "Cc1ccccc1CS(=O)(=O)CC1Nc2ccc(C(=O)NCc3ccc(Cl)cc3)cc2NC1=O", "note": "(stereo unspecified)", "max response, negative = inhibition": -11.5}
{"smiles": "Cc1ccc(/C=N/NC(=O)CSc2nc3ccccc3o2)cc1", "max response, negative = inhibition": -9.67}
{"smiles": "COc1cccc(NC(=O)c2csnn2)c1", "max response, negative = inhibition": -5.7}
{"smiles": "Cc1c(Br)c([N+](=O)[O-])nn1CC(=O)Nc1sc2c(c1C(=O)OC(C)C)CCC(C)C2", "note": "(stereo unspecified)", "Potency": "15.8 µM (active)"}
{"smiles": "CC(=O)Nc1ccc(S(=O)(=O)NCC2CCC(C(=O)NCCc3ccccc3)CC2)cc1", "note": "(stereo unspecified)", "max response, negative = inhibition": -2.5}
{"smiles": "O=C(NC1=NCCS1)[C@H](Cc1ccccc1)N1C(=O)c2ccccc2C1=O", "max response, negative = inhibition": -18.4}
{"smiles": "CCN(CC)C(=O)CSc1nc2ccccc2o1", "Potency": "3.16 µM (active)"}
{"smiles": "Cc1ccc(Oc2ccc3c(c2)C(=O)N(c2cccc4cccnc24)C3=O)cc1", "Potency": "25.1 µM (active)"}
{"smiles": "O=C(Cn1cc(SCc2ccccc2)c2ccccc21)N1CCCCC1", "max response, negative = inhibition": -0.659}
{"smiles": "CC1=CC(=C(C#N)c2nc3ccccc3s2)C=C(C)N1c1ccc(F)cc1F", "Potency": "31.6 µM (active)"}
{"smiles": "COc1ccc(Nc2ncc3c(n2)CCN(C(=O)OC(C)(C)C)C3)cc1", "max response, negative = inhibition": -2.11}
{"smiles": "Cc1ccc(Cn2c(=O)n(CCCC(=O)NCc3ccccc3Cl)c(=O)c3ccccc32)cc1", "max response, negative = inhibition": 3.97}
{"smiles": "N#CCSc1nc2c(c(=O)n1Cc1ccccc1)C1(CCCC1)Cc1ccccc1-2", "Potency": "12.6 µM (active)"}
